From PubChem BioAssay
The source made the active and inactive calls.

Experiments:
[1] = optical density shifts of acrAB sulA E. coli – strain DRC41, OD650, 48 h, E. coli filamentation inducer project, primary screen (AID 1152); details: higher = more signal, called active from +8 up or from −8 down;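 further: E. coli MC1000 strain DRC41 lacking acrAB efflux pump and sulA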
[2] = probe aLefty1 binding on compound microarray – biochemical, small-molecule microarray, 635/667 nm fluorescence, primary screen (AID 1153); details: higher = more signal;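 further: score merges spot fluorescence with signal-to-noise ratio from the scanned slide images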
[3] = plasmodial surface anion channel blockers, osmotic lysis – cell-based, P. falciparum Indochina, OD700, 1 h, primary screen (AID 1154); details: P. falciparum Indochina infected RBC osmotic lysis, higher = more signal, called active from +8 up or from −8 down
[4] = plasmodial surface anion channel blockers, osmotic lysis – cell-based, P. falciparum Indochina, OD700, 2 h, primary screen (AID 1155);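 further: lysis reports solute entry through the parasite surface anion channel PSAC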; details: P. falciparum Indochina infected erythrocytes, higher = more signal, called active from +8 up or from −8 down
[5] = changes in parasitized red cell lysis, either direction – P. falciparum Indochina, OD700, 3 h, PSAC antagonist project, primary screen (AID 1156); details: P. falciparum-infected erythrocytes, osmotic lysis, higher = more signal, called active from +8 up or from −8 down
[6] = plasmodial surface anion channel blockers, osmotic lysis – cell-based, P. falciparum Indochina, OD700, 18 h, primary screen (AID 1157); details: P. falciparum Indochina infected erythrocytes, osmotic lysis OD700, 18 h; higher = more signal, called active from +8 up or from −8 down
[7] = S6 kinase pathway phospho-S6 level changes – cell-based, A549, cytoblot, luminescence, serum-stimulated, primary screen (AID 1158); details: 5 h, higher = more signal;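 further: serum-stimulated A549 lung adenocarcinoma cells; signal is phosphorylated S6 detected by cytoblot immunostaining with HRP secondary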
[8] = target: NADPH oxidase 2 (Homo sapiens) (UniProt P04839); assay: compounds shifting NOX2 Amplex Red fluorescence – cell-based, HEK293-NOX2, PMA-stimulated, NOX inhibitor project, primary screen (AID 1159); details: 45 min, higher = more signal, called active from +8 up or from −8 down; further: test concentration not given here
[9] = target: NADPH oxidase 4 (Homo sapiens) (UniProt Q9NPH5); assay: compounds shifting NOX4 Amplex Red fluorescence – cell-based, HEK293-NOX4, tetracycline-induced, NOX inhibitor project, primary screen (AID 1160); details: HEK293-NOX4, Amplex Red H2O2 fluorescence, 45 min; higher = more signal, called active from +8 up or from −8 down
[10] = target: NADPH oxidase 5 (Homo sapiens) (UniProt Q96PH1); assay: compounds shifting NOX5 Amplex Red fluorescence – cell-based, HEK293-NOX5, NOX inhibitor project, primary screen (AID 1161); details: HEK293-NOX5, ionomycin, 45 min, higher = more signal
[11] = compound effects on lung adenocarcinoma cell viability – A549, calcein-AM fluorescence, 48 h, basal, profiling panel (AID 1162); details: higher = more signal; further: test concentration not given here
[12] = compound effects on differentiated 3T3-L1 adipocyte viability – cell-based, 3T3-L1 adipocytes, calcein-AM fluorescence, 48 h, basal, profiling panel (AID 1163); details: 3T3-L1 adipocytes viability, higher = more signal; further: test concentration not given here
[13] = compound effects on hepatocellular carcinoma cell viability – HepG2, calcein-AM fluorescence, 48 h, basal, profiling panel (AID 1164); details: higher = more signal; further: test concentration not given here
[14] = compound effects on multiple myeloma cell viability – MM1S, calcein-AM fluorescence, 48 h, basal, profiling panel (AID 1165); details: higher = more signal;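 further: viability of MM1S multiple myeloma cells under basal unstimulated conditions; test concentration not given here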
[15] = calcein-AM signal in unstimulated myeloma cells – cell-based, calcein-AM fluorescence, 48 h, PK04 Diversity Set, profiling panel (AID 1166); details: RPMI8226 myeloma viability, higher = more signal;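 further: cells grown under basal conditions without added stimulus; test concentration not given here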
[16] = JC-1 mitochondrial signal, unstimulated HepG2 cells – cell-based, JC-1 fluorescence, 24 h, 100 nL compound, profiling panel (AID 1167); details: HepG2 mitochondrial potential, higher = more signal; further: test concentration not given here
[17] = JC-1 mitochondrial signal, unstimulated adipocytes – cell-based, JC-1 fluorescence, 3T3-L1 adipocytes, 24 h, 100 nL compound, profiling panel (AID 1168); details: JC-1 mitochondrial fluorescence, higher = more signal, called active from +8 up or from −8 down; further: test concentration not given here
[18] = JC-1 mitochondrial signal, unstimulated myeloma cells – cell-based, JC-1 fluorescence, RPMI8226, 24 h, 100 nL compound, profiling panel (AID 1169); details: JC-1 mitochondrial potential fluorescence, higher = more signal; further: test concentration not given here
[19] = JC-1 mitochondrial signal, unstimulated MM1S myeloma – cell-based, JC-1 fluorescence, 24 h, 100 nL compound, profiling panel (AID 1170); details: MM1S mitochondrial potential, higher = more signal; further: test concentration not given here
[20] = resazurin metabolic signal in A549 cells – cell-based, resazurin fluorescence, 24 h, PK04 Diversity Set, profiling panel (AID 1171); details: A549 viability, higher = more signal, called active from +8 up or from −8 down; further: test concentration not given here

NADPH oxidase 5 (Homo sapiens), sequence (Q96PH1 whole entry, looked up): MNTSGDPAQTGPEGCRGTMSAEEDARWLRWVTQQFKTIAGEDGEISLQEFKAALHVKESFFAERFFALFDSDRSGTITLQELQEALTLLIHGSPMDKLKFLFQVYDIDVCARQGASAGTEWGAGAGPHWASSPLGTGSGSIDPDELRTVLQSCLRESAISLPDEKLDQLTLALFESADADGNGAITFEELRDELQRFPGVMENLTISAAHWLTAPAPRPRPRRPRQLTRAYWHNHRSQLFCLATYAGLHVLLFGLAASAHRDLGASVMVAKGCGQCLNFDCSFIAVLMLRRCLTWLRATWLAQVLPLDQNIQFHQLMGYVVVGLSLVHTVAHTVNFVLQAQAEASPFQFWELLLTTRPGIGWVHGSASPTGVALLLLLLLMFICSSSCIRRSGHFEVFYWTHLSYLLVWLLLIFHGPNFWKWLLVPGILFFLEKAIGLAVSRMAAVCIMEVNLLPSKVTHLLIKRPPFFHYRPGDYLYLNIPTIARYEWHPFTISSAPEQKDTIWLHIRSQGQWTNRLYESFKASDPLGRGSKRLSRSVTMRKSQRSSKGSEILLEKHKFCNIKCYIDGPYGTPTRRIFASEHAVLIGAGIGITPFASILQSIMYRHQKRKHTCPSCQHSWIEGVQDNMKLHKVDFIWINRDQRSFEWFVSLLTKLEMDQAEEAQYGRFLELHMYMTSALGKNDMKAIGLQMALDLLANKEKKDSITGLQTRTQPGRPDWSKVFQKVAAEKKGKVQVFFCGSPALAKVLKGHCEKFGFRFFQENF
NADPH oxidase 4 (Homo sapiens), sequence (Q9NPH5 whole entry, looked up): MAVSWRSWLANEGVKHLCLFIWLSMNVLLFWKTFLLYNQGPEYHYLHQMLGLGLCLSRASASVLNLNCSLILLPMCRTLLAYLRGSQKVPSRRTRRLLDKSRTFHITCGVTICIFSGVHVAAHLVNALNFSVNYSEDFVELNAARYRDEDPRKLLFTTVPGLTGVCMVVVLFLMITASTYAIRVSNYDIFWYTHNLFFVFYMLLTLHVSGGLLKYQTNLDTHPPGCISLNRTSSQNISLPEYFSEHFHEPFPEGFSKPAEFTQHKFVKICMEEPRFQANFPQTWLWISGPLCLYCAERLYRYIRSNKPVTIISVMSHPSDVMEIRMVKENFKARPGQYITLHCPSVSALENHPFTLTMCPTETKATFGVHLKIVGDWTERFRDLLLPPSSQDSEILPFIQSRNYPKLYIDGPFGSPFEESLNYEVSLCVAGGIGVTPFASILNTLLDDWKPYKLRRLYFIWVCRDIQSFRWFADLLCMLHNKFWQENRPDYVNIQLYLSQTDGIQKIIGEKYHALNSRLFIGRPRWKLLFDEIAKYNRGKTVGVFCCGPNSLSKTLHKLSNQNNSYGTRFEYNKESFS
NADPH oxidase 2 (Homo sapiens), sequence (P04839 whole entry, looked up): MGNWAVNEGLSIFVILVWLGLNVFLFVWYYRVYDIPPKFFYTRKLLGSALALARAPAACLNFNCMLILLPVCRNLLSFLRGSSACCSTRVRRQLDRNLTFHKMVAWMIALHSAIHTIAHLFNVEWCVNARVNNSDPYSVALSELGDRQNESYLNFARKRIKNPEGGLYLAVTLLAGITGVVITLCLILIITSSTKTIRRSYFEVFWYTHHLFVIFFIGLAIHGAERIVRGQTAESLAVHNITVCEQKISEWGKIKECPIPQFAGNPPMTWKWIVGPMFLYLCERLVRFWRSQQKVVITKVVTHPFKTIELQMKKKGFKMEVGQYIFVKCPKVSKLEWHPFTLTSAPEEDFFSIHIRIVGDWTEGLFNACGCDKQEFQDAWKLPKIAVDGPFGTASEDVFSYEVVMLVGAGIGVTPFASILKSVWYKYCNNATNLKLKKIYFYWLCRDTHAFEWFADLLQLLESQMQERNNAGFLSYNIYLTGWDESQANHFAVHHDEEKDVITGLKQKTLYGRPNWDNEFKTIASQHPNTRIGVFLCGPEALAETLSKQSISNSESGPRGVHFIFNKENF

Row | SMILES | z-score [1] | composite z-score [2] | z-score [3] | z-score [4] | z-score [5] | z-score [6] | z-score [7] | z-score [8] | z-score [9] | z-score [10] | z-score [11] | z-score [12] | z-score [13] | z-score [14] | z-score [15] | z-score [16] | z-score [17] | z-score [18] | z-score [19] | z-score [20]
1 | COc1ccc(NN2C(C(O)c3ccccn3)C=CC3C(=O)N(C4CCCCC4)C(=O)C32)cc1 (stereo not given) | 0.29 (inactive) | 0.267 | 3.45 (inactive) | 0.539 (inactive) | 0.34 (inactive) | 0.536 (inactive) | -0.552 | -0.973 (inactive) | -3.8 (inactive) | -2.33 | -0.834 | 0.23 | 1.44 | -1.3 | -3.2 | -0.645 | -0.089 (inactive) | 0.201 | -1.51 | 0.342 (inactive)
2 | COc1ccccc1CN1C(=O)c2ccccc2[C@](Cc2ccccc2I)(C(=O)NC(C)C)[C@@H]1c1ccc(CO)cc1 | 0.646 (inactive) | 0.0494 | 4.1 (inactive) | 0.644 (inactive) | 0.632 (inactive) | 0.621 (inactive) | 0.0569 | -2.12 (inactive) | 0.143 (inactive) | -2.1 | 0.312 | 0.771 | -0.185 | -1.38 | -2.99 | 1.63 | -0.0467 (inactive) | -0.507 | -1.82 | -0.306 (inactive)
3 | C=C[C@@H](C)[C@H](OC(=O)Nc1ccc(SC)cc1)c1ccc(OCCO)cc1 | -0.605 (inactive) | -0.33 | 27.9 (active) | 12 (active) | 3.4 (inactive) | 1.75 (inactive) | 2.17 | -0.329 (inactive) | -0.14 (inactive) | -0.18 | -0.848 | 0.54 | 0.0237 | 0.191 | 0.794 | -0.692 | 0.396 (inactive) | 0.917 | -1.13 | -0.0363 (inactive)
4 | C=C(C(=O)CC[C@H](OC(=O)c1cccnc1)c1cccc(OCCO)c1)C(C)C | 0.184 (inactive) | 0.0327 | 14.4 (active) | 2.83 (inactive) | 1.76 (inactive) | 1.04 (inactive) | -0.0915 | 0.657 (inactive) | -0.0784 (inactive) | -2.05 | 0.647 | 0.47 | -0.419 | -2.44 | -1.46 | -1.03 | 0.584 (inactive) | -0.0636 | -0.326 | 0.371 (inactive)
5 | C=CCN1Cc2ccccc2C[C@@]2(N=C(c3ccc(OCCCO)cc3)O[C@H]2c2ccccc2)C1=O | 0.404 (inactive) | 0.57 | 28.1 (active) | 23.6 (active) | 2.55 (inactive) | 5.74 (inactive) | 0.624 | -5.76 (inactive) | -0.323 (inactive) | -3.72 | -1.46 | 0.906 | -1.05 | -3.52 | -3.95 | 0.166 | 1.4 (inactive) | -1.03 | -2.48 | -3.12 (inactive)
6 | COc1ccccc1CN1C(=O)c2ccccc2[C@@H](C(=O)NC(C)C)[C@@H]1c1ccc(CO)cc1 | 0.671 (inactive) | 0.211 | 1.18 (inactive) | 0.525 (inactive) | 0.797 (inactive) | 0.376 (inactive) | 0.0984 | 0.372 (inactive) | 1.44 (inactive) | 0.976 | 1.66 | 0.611 | 1.95 | 0.472 | 0.717 | 1.63 | -0.41 (inactive) | 0.652 | -0.365 | 2.35 (inactive)
7 | CCOC(=O)C1=CC[C@@H](c2cc(Cl)ccc2Cl)N(S(=O)(=O)c2ccc(C)cc2)[C@H]1c1ccc(OC)cc1 | -0.718 (inactive) | 0.369 | 2.98 (inactive) | 1.92 (inactive) | 0.926 (inactive) | 0.826 (inactive) | -0.371 | 0.28 (inactive) | -0.51 (inactive) | 0.465 | -0.41 | -0.603 | 0.118 | -0.852 | 0.199 | 1.17 | -1 (inactive) | 0.642 | -2.07 | -0.629 (inactive)
8 | CO[C@H]1O[C@H](CO)[C@@H](OC(=O)Nc2ccccc2-c2ccccc2)[C@H](OC(=O)Nc2ccc3c(c2)OCO3)[C@@H]1OC(=O)Nc1ccc2c(c1)OCO2 | -0.609 (inactive) | 0.658 | 15.3 (active) | 2.72 (inactive) | 1.22 (inactive) | 1.11 (inactive) | -0.0176 | 0.878 (inactive) | -0.722 (inactive) | -1.49 | 0.105 | -1.46 | -1.05 | -1.49 | -1.84 | -0.467 | 1.34 (inactive) | -0.363 | -0.263 | -1.77 (inactive)
9 | CN1C(=O)C2C=CC(C(O)C3CCCCC3)N(N3CCCCC3)C2C1=O (stereo not given) | -0.898 (inactive) | 0.493 | 0.0569 (inactive) | 0.257 (inactive) | 0.42 (inactive) | 1.27 (inactive) | -0.659 | -0.407 (inactive) | 0.674 (inactive) | -0.23 | -1.21 | -0.52 | -0.517 | -0.163 | 0.084 | -0.968 | -0.347 (inactive) | -0.763 | -0.228 | -0.167 (inactive)
